Results: PubChem BioAssay (EPA / NIEHS)
“And” between values parts separate entries of the source, which are not always exact repeats. Identical values can stand only once. Inconclusive results are not listed. Some compounds were tested as several samples or in several runs, with calls that do not always agree. The source made the active and inactive calls. How the source made its calls, unless noted: active means hit-call score of the fitted dose curve at least 0.9, where 1 is the maximum; inconclusive means response in the unintended direction; inactive means score below 0.9.

What was measured:
[1] = target: Bile acid receptor (Homo sapiens) (UniProt Q96RI1); test: ATG_FXR_TRANS: Attagene TRANS-FACTORIAL HepG2 Assay for Farnesoid X Receptor (FXR) (AID 2282979); details: HepG2 Attagene TRANS FXR-GAL4 reporter transcription;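 further: hits raise reporter mRNA above DMSO so AC50 marks FXR activation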
Bile acid receptor (Homo sapiens), sequence (Q96RI1 whole entry, looked up, the tested form may be a part): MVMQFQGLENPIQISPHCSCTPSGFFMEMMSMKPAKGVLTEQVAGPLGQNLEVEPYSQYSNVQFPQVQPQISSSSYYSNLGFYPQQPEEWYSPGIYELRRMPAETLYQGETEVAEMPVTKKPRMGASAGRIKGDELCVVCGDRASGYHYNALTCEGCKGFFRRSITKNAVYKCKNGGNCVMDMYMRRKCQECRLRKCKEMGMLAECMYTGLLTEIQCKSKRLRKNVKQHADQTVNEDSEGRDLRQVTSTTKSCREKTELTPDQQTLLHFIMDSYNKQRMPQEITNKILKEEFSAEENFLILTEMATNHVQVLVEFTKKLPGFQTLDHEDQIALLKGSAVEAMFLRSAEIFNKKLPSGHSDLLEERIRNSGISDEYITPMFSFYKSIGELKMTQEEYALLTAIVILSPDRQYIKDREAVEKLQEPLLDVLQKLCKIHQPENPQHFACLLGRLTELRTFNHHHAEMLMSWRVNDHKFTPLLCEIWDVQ
Procedure, shortened: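 HepG2 cells transiently transfected with reporter constructs in which a chimeric FXR-GAL4 protein drives a GAL4-UAS reporter; 24 h compound exposure. Reporter mRNA measured by RT-PCR, FAM labelling, HpaI digestion and capillary electrophoresis; gain-of-signal versus DMSO.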

[2] = target: Oxysterols receptor LXR-alpha (Homo sapiens) (UniProt Q13133); test: ATG_LXRa_TRANS: Attagene TRANS-FACTORIAL HepG2 Assay for human Liver X Receptor alpha (LXRa) (AID 2282980); details: HepG2 Attagene TRANS reporter, LXRa transactivation
Oxysterols receptor LXR-alpha (Homo sapiens), sequence (Q13133 whole entry, looked up, the tested form may be a part): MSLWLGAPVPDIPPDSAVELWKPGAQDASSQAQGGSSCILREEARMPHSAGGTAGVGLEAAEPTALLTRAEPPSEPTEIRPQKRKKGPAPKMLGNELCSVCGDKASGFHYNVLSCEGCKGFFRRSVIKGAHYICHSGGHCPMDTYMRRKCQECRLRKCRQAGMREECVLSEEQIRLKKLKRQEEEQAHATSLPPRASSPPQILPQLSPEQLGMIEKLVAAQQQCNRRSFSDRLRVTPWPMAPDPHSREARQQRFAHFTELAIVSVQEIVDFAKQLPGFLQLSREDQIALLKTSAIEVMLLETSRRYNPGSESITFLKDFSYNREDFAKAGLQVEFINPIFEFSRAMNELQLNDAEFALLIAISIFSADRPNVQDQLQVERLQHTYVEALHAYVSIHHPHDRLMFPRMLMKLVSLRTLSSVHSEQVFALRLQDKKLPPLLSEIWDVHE
Procedure, shortened: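 HepG2 cells were transiently transfected with multiplexed reporter units driven by chimeric LXRa–GAL4 fusion proteins, then dosed for 24 h. Reporter mRNA was quantified by RT-PCR, fluorescent labelling and capillary electrophoresis; gain of signal fitted against DMSO baseline.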

[3] = target: Oxysterols receptor LXR-beta (Homo sapiens) (UniProt P55055); test: ATG_LXRb_TRANS: Attagene TRANS-FACTORIAL HepG2 Assay for human Liver X Receptor beta (LXRb) (AID 2282981); details: HepG2 Attagene TRANS GAL4-LXRb reporter, mRNA
Oxysterols receptor LXR-beta (Homo sapiens), sequence (P55055 whole entry, looked up, the tested form may be a part): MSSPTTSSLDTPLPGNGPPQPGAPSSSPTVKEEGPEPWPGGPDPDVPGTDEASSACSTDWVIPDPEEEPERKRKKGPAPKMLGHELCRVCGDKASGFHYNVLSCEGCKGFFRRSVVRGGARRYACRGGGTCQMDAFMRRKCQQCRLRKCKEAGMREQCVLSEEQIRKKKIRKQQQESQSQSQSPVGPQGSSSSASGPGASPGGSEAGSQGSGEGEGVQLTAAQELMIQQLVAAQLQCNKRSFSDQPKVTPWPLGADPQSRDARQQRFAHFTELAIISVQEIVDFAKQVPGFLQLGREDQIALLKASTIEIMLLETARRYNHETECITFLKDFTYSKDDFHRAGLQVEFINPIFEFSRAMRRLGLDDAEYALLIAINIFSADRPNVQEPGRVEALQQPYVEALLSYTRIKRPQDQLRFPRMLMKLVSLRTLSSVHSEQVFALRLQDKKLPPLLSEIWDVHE
Procedure, shortened: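 Gain-of-signal mRNA reporter endpoint, DMSO as negative control. Transiently transfected HepG2 cells carrying the NR-Gal4 chimera and GAL4-UAS reporter units were treated 24 h; transcripts quantified by RT-PCR and capillary electrophoresis fluorescence.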

[4] = target: Transcriptional activator Myb (Homo sapiens) (UniProt P10242); test: ATG_Myb_CIS: Attagene CIS-FACTORIAL HepG2 Assay for human Myeloblastosis (Myb) Proto-Oncogene Transcription Factor (AID 2282986; active means hit-call score of the fitted dose curve at least 0.9, where 1 is the maximum; inactive means score below 0.9); details: HepG2 Attagene CIS-FACTORIAL Myb reporter transcription; actives raise or lower the signal
Transcriptional activator Myb (Homo sapiens), sequence (P10242 whole entry, looked up): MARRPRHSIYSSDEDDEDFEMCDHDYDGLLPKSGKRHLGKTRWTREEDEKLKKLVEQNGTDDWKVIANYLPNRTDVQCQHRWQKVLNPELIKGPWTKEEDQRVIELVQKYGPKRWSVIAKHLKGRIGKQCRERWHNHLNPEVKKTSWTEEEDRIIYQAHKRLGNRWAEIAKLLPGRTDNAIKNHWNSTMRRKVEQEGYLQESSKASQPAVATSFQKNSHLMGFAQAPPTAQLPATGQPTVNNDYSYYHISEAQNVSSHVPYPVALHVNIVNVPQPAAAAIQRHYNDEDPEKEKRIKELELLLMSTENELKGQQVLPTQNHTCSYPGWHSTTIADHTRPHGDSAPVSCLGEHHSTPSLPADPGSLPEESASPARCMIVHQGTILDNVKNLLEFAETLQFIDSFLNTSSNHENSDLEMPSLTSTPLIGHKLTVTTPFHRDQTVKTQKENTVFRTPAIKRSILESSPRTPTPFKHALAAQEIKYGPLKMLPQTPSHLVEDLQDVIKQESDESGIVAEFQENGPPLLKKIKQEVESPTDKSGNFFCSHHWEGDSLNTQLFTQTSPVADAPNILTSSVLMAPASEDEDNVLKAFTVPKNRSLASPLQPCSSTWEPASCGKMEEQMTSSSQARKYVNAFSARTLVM
Procedure, shortened: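 Endogenous transcription factor activity at a Myb-responsive cis element is reported in human liver HepG2 cells after 24 h chemical treatment. Reporter mRNA is detected by RT-PCR and capillary electrophoresis fluorescence, with DMSO as baseline.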

[5] = target: Nuclear respiratory factor 1 (Homo sapiens) (UniProt Q16656); test: ATG_NRF1_CIS: Attagene CIS-FACTORIAL HepG2 Assay for human Nuclear Respiratory Factor 1 (NRF1) Orphan Gene (AID 2282987; active means hit-call score of the fitted dose curve at least 0.9, where 1 is the maximum; inactive means score below 0.9); details: HepG2 NRF1 cis-element reporter, Attagene multiplex; actives raise or lower the signal
Nuclear respiratory factor 1 (Homo sapiens), sequence (Q16656 whole entry, looked up): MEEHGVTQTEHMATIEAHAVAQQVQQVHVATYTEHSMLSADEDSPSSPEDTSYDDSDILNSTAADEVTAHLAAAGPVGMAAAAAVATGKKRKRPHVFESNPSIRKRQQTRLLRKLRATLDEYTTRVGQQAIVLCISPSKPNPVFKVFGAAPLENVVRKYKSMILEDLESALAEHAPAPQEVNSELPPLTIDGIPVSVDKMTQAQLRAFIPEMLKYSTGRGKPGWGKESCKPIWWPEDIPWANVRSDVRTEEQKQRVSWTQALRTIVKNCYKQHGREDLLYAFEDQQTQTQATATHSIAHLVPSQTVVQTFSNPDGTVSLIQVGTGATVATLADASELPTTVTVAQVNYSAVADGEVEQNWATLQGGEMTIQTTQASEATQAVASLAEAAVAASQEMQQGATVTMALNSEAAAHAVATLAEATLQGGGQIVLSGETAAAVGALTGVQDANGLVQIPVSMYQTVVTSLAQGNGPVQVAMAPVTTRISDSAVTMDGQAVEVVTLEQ
Procedure, shortened: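 Human hepatoma HepG2 cells carrying transfected promoter-regulated reporter units were incubated with test chemicals for 24 h. Reporter transcripts were measured by RT-PCR plus capillary electrophoresis, and endpoints derived by bidirectional fitting with DMSO as baseline.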

[6] = ATG_M_06_TRANS: Attagene TRANS-FACTORIAL HepG2 Assay for M06 Transcription Factor (Internal Marker) (AID 2282983); details: HepG2 Attagene TRANS M06 internal marker reporter;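 on AC50: potency for rise in reporter mRNA above DMSO baseline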
Procedure, shortened: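 HepG2 cells transiently transfected with multiplexed GAL4-UAS reporter transcription units; after 24 h compound exposure, reporter mRNA measured by RT-PCR, FAM-labelled primer extension, HpaI digestion and capillary electrophoresis. Gain-of-signal fitted versus DMSO baseline; background control readout.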

[7] = ATG_M_32_TRANS: Attagene TRANS-FACTORIAL HepG2 Assay for M32 Transcription Factor (Internal Marker) (AID 2282984); details: HepG2 Attagene TRANS M32 internal marker reporter
Procedure, shortened: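 Capillary electrophoresis of 6-FAM-labelled reporter fragments gives the signal; data fitted for gain over DMSO negative control. Source: HepG2 cells bearing transient multiple reporter transcription units, 24 h exposure.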

[8] = target: Hepatocyte nuclear factor 4-alpha (Homo sapiens) (UniProt P41235); test: ATG_HNF4a_TRANS: Attagene TRANS-FACTORIAL HepG2 Assay for human Hepatocyte Nuclear Factor 4 alpha (HNF4a) (AID 2282982); details: HepG2 HNF4a transactivation reporter, mRNA readout
Hepatocyte nuclear factor 4-alpha (Homo sapiens), sequence (P41235 whole entry, looked up, the tested form may be a part): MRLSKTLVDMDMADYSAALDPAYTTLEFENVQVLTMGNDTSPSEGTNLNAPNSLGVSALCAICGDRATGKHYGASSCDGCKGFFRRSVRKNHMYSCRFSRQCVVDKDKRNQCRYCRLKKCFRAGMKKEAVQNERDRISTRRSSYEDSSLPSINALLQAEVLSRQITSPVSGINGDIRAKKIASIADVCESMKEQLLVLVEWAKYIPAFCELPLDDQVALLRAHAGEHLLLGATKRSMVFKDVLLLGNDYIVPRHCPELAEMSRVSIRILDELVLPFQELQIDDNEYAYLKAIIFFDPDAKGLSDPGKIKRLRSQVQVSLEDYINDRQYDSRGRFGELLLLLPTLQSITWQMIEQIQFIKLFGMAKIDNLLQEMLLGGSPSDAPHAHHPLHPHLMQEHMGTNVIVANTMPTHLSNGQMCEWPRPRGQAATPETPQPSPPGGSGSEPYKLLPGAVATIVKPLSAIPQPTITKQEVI
Procedure, shortened: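 Gain-of-signal mRNA induction, relative to DMSO vehicle, was read after 24 h compound treatment of HepG2 cells bearing transfected GAL4-UAS reporters. Detection used RT-PCR, 6-FAM primer extension and capillary electrophoresis.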

[9] = target: Nuclear receptor subfamily 4 group A member 2 (Homo sapiens) (UniProt P43354); test: ATG_NURR1_TRANS: Attagene TRANS-FACTORIAL HepG2 Assay for human Nuclear Receptor Related Protein 1 (NURR1) (AID 2282985); details: HepG2 Attagene TRANS reporter, mRNA readout
Nuclear receptor subfamily 4 group A member 2 (Homo sapiens), sequence (P43354 whole entry, looked up): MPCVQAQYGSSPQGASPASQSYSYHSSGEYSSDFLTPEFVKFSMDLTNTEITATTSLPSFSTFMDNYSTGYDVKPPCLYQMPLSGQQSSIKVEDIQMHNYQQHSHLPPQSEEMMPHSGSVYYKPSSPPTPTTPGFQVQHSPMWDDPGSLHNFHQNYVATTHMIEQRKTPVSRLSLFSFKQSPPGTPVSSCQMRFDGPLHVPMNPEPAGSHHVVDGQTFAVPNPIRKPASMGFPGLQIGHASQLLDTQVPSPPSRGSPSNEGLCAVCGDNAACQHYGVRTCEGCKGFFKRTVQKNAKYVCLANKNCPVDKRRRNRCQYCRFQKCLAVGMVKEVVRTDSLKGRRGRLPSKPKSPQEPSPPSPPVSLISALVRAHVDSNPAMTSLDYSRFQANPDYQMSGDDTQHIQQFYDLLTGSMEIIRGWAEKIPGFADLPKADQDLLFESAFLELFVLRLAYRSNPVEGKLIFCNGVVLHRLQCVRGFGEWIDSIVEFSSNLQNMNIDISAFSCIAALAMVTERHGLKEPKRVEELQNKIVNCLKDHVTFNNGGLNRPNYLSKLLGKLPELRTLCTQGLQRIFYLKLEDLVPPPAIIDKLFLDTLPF
Procedure, shortened: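 HepG2 / transient MRTU transfection / 24 h compound exposure / RT-PCR + CE fluorescence of reporter mRNA / gain-of-signal vs DMSO.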

Measured: AC50

CC(=[OH+])/C=C(/C)[O-].CC(=[OH+])/C=C(/C)[O-].CC(=[OH+])/C=C(/C)[O-].[Fe]
inactive: [1] | [2] | [3] | [4] | [5]

CC(C)c1ccc(CO)cc1
inactive: [1] | [2] | [6] | [7] | [4]

O=C1CCCN1
inactive: [1] | [2] | [6] | [4]

CN(C)N=O
not listed: [2] | [4] | [7]
inactive: all other assays above

CC1(C)CCC(Cc2ccc(Cl)cc2)C1(O)Cn1cncn1 (centres undefined)
not listed: [8] | [9]
inactive: all other assays above

COC[C@H](C)N(C(=O)CCl)c1c(C)csc1C
not listed: [2] | [8]
inactive: all other assays above

CC(C)(c1ccccc1)c1ccc(O)c(C(C)(C)c2ccccc2)c1
inactive: [1] | [2] | [6] | [9] | [4]

ClC1(Cl)C2(Cl)C3(Cl)C4(Cl)C(Cl)(Cl)C5(Cl)C3(Cl)C1(Cl)C5(Cl)C24Cl (centres undefined)
inactive: [1] | [3] | [6] | [4] | [5]

CCC(C)c1cccc(C(C)CC)c1O (centres undefined)
active: [2] 14.3 µM | [9] 33.4 µM
not listed: [4]
inactive: all other assays above

O=C(c1ccccc1)C(Cl)Cl
inactive: [1] | [3] | [7] | [9] | [4]
active: [5] 24.8 µM

COS(=O)(=O)c1ccc(C)cc1
inactive: [1] | [2] | [7] | [5]

O=C(Cl)c1ccc(Cl)cc1
not listed: [8] | [9]
inactive: all other assays above

CCN(CC)C(=O)Cl
not listed: [2] | [9]
inactive: all other assays above

Cl/C=C\C[N+]12CN3CN(CN(C3)C1)C2
not listed: [2] | [6] | [8]
inactive: all other assays above

O=C(O)C(F)(F)C(F)(F)C(F)(F)C(F)(F)C(F)(F)C(F)(F)F
not listed: [2] | [4] | [8]
inactive: all other assays above

CCCCP(CCCC)CCCC
inactive: [1] | [2] | [3] | [4] | [5]

O=C1C2(Cl)C3(Cl)C4(Cl)C(Cl)(Cl)C5(Cl)C3(Cl)C1(Cl)C5(Cl)C24Cl (centres undefined)
active: [1] 4.29 µM and 8.79 µM and 10.4 µM
inactive: [1] | [2] | [3] | [6] | [7] | [4] | [5]

ClCc1cccnc1
not listed: [4] | [8] | [9]
inactive: all other assays above

ClC1=C(Cl)[C@]2(Cl)[C@@H]3[C@@H](Cl)[C@@H](Cl)C[C@@H]3[C@@]1(Cl)C2(Cl)Cl
not listed: [8] | [9]
inactive: all other assays above

Fc1ccc(C2(Cn3cncn3)OC2c2ccccc2Cl)cc1 (centres undefined)
inactive: [1] | [2] | [4] | [5]

CCc1ccccc1C
not listed: [9]
inactive: all other assays above

Oc1cccc2cccnc12
not listed: [7] | [9]
inactive: all other assays above

C=C(C)C#N
inactive: [1] | [2] | [7] | [4] | [5]

CCC(=O)C(CC(C)N(C)C)(c1ccccc1)c1ccccc1 (centres undefined)
inactive: [1] | [2] | [3] | [7] | [5]

CN(C)P(=O)(N(C)C)N(C)C
not listed: [9]
inactive: all other assays above

Clc1ccc(C2(Cn3cncn3)CC(Br)CO2)c(Cl)c1 (centres undefined)
active: [5] 47 µM
not listed: [2]
inactive: all other assays above

N#CN=C(N)N
not listed: [3] | [4] | [9]
inactive: all other assays above

O=C(O)C(F)(F)C(F)(F)C(F)(F)C(F)(F)C(F)(F)C(F)(F)C(F)(F)C(F)(F)C(F)(F)C(F)(F)F
inactive: [1] | [2] | [3] | [8] | [7] | [4]
active: [2] 57.2 µM | [6] 129 µM | [4] 154 µM | [5] 162 µM and 31.1 µM

C[C@@H]1C[C@@H]([C@H](O)CC2CC(=O)NC(=O)C2)C(=O)[C@@H](C)C1
not listed: [4] | [5]
inactive: all other assays above

c1cc[c]([Hg][c]2ccccc2)cc1
not listed: [2]
inactive: all other assays above

CCC(C)(C)c1ccc(O)c(C(C)(C)CC)c1
inactive: [7] | [5]
active: [1] 49.5 µM | [2] 9.67 µM | [3] 23.6 µM | [9] 33.4 µM

CCOP(=S)(OCC)SCCS(=O)(=O)CC
inactive: [1] | [2] | [3] | [4]

CCNc1nc(NC(C)(C)C)nc(SC)n1
not listed: [8] | [9]
inactive: all other assays above

CC(=O)[O][Hg][c]1ccccc1
not listed: [7] | [8] | [9]
inactive: all other assays above

CC(C)C1CCC(Cc2ccc(Cl)cc2)C1(O)Cn1cncn1 (centres undefined)
not listed: [8] | [9]
inactive: all other assays above

CCOP(OCC)OCC
not listed: [7] | [9]
inactive: all other assays above

CCN1CCC2(CC1)COc1cc3c(cc12)N(C(=O)c1ccc(-c2ccc(-c4nnc(C)o4)cc2C)cc1)CC3
inactive: [1] | [2] | [7] | [4] | [5]
active: [3] 1.01 µM

CCC[CH2][Sn]([Cl])([Cl])[Cl]
inactive: [1] | [8] | [4] | [5]

CCOC(=O)Nc1cccc(OC(=O)Nc2ccccc2)c1
inactive: [2] | [3] | [8] | [4] | [5]

CCC(=O)c1ccccc1
inactive: [1] | [6] | [7] | [4] | [5]

CC12CC1(C)C(=O)N(c1cc(Cl)cc(Cl)c1)C2=O (centres undefined)
not listed: [1] | [4]
inactive: all other assays above

O=S(=O)(c1ccc(Cl)cc1)c1ccc(Cl)cc1
inactive: [2] | [3] | [6]

O=C(Nc1ccc2[nH]ccc2c1)c1cc2cc(F)ccc2n1Cc1cccc(F)c1
not listed: [2] | [3] | [6]
inactive: all other assays above

COP(=S)(OC)Oc1ccc(S(=O)(=O)N(C)C)cc1
inactive: [2] | [3] | [8] | [6]

CC(C)(OO)c1ccccc1
inactive: [1] | [7] | [5]

[O-][Cl+2]([O-])O
not listed: [1] | [4]
inactive: all other assays above

Oc1c(I)cc(I)cc1I
active: [1] 100 µM | [9] 100 µM
not listed: [2] | [3]
inactive: all other assays above

CC(=O)C(Cl)C(=O)N(C)C (centres undefined)
not listed: [1] | [5] | [8]
inactive: all other assays above

O=C(OC1CCCCC1)c1ccccc1C(=O)OC1CCCCC1
inactive: [1] | [6] | [7] | [4] | [5]

Oc1ccc(-c2ccccc2)cc1
inactive: [1] | [6] | [7] | [5]

COP(=O)(OC)O/C(=C\Cl)c1cc(Cl)c(Cl)cc1Cl
inactive: [1] | [6] | [7]
active: [9] 115 µM | [4] 170 µM

Nc1ccc(Cl)cc1C(=O)c1ccccc1
inactive: [1] | [7] | [5]
active: [6] 160 µM

O=C/C=C/c1ccccc1
not listed: [1] | [5] | [6]
inactive: all other assays above

Clc1ccc(COC(Cn2ccnc2)c2ccc(Cl)cc2Cl)cc1 (centres undefined)
inactive: [1] | [6] | [7] | [4]

COP(=S)(OC)Oc1ccc(Sc2ccc(OP(=S)(OC)OC)cc2)cc1
not listed: [1] | [4] | [8]
inactive: all other assays above

COP(=S)(OC)Oc1cc(Cl)c(Cl)cc1Cl
inactive: [2] | [3] | [8] | [6] | [5]

CCOP(=S)(OCC)SCSP(=S)(OCC)OCC
inactive: [8] | [6] | [4] | [5]
active: [2] 7.73 µM | [3] 18.9 µM

Nc1ccc(N=Nc2ccc(-c3ccc(N=Nc4c(S(=O)(=O)O)cc5cc(S(=O)(=O)O)c(N=Nc6ccccc6)c(O)c5c4N)cc3)cc2)c(N)c1
inactive: [2] | [3] | [6] | [4] | [5]

CC(=O)OC(c1ccccc1)C(Cl)(Cl)Cl (centres undefined)
inactive: [1] | [3] | [7] | [4] | [5]

CCC1(c2ccc(N)cc2)CCC(=O)NC1=O (centres undefined)
inactive: [1] | [8] | [6] | [4]

C=CC(=O)N(C)C
not listed: [1] | [8] | [9]
inactive: all other assays above

COc1ccccc1OC
not listed: [1]
inactive: all other assays above

COP(=O)(OC)OC
not listed: [1] | [9]
inactive: all other assays above

O=[N+]([O-])c1ccc(O)c([N+](=O)[O-])c1
inactive: [2] | [3] | [6] | [4] | [5]

O=C(O)Cc1ccccc1
inactive: [1] | [4] | [5]

O=c1[nH]c(=O)[nH]c(=O)[nH]1
not listed: [1] | [6]
inactive: all other assays above

O=C(O)C(Cl)(Cl)Cl
not listed: [1] | [8] | [9]
inactive: all other assays above
